# Test results from the supplement of paper PMC8728848.
# The sample as a whole holds a higher share of the strongest signals than the screen did.
# B1: PX14375C-bth-509-28-509 (Bacteroides thetaiotaomicron) (protein)
# chain: RSPQGQFTEDDNPNALVNGKIYNVYTMMRSFDITAGTPAIAIHYLRSEDSEKGSIPSDGSDVAEMYDDFLYTPTNGLLGSYWGKNYAIIYQCNDILDAIAEKETAGQTETEDIINKGEASFFRAYCYFNLVRAFGEVPLVTYKINDASEANIPKTTADKIYEQIDTDLKTAEESLPETWSTEYTGRLTWGAARSLHARTYMMRSDWDNMYKASTDVINKGLYNLKTPYNEIFTDDGENSGGSIFELQCTATAALPQSDVIGSQFCEVQGVRGAGQWDLGWGWHMATQLMADAYETGDPRKNATLLYFRKTDDEPITPENTNEPYGESPISPAMGAYFNKKAYTDPALRKEYTNKGFWVNIRLIRYSDVVLMAAEAANEKNIPGEAVDYLEMVRARARGTNTNILPKITTNDQGELREAIRHERRVELGLEPDRFYDLVRWGIASEVLHAAGKVNYQDKNALLPLPQSEIDKSKGVLVQNPDY
# Experiments:
# Test in all cases: glycan array binding signal (z-score within array); higher = stronger binding
# Conditions in all cases: glycan notation: IUPAC condensed, linker removed
# [1] = target: Gal(b1-4)GlcNAc(b1-3)Gal(b1-4)GlcNAc(b1-3)Gal(b1-4)GlcNAc(b1-2)Man(a1-3)[Gal(b1-4)GlcNAc(b1-3)Gal(b1-4)GlcNAc(b1-3)Gal(b1-4)GlcNAc(b1-2)Man(a1-6)]Man(b1-4)GlcNAc(b1-4)GlcNAc
# Method in brief: (§1)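 Arrays were curated from the Consortium for Functional Glycomics database, 3228 in total, and kept only where the protein sequence was available. Binding is expressed as a within-array Z-score. This score was averaged across arrays of the same protein sequence at different concentrations or buffers and across linkers, and negative values can be read as non-binding.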
# [2] = target: Gal(b1-4)GlcNAc(b1-3)Gal(b1-4)GlcNAc(b1-3)Gal(b1-4)GlcNAc(b1-3)Gal(b1-4)GlcNAc(b1-2)Man(a1-3)[Gal(b1-4)GlcNAc(b1-3)Gal(b1-4)GlcNAc(b1-3)Gal(b1-4)GlcNAc(b1-3)Gal(b1-4)GlcNAc(b1-2)Man(a1-6)]Man(b1-4)GlcNAc(b1-4)GlcNAc
# Method in brief: as §1
# [3] = target: Gal(b1-4)GlcNAc(b1-3)Gal(b1-4)GlcNAc(b1-3)Gal(b1-4)GlcNAc(b1-3)Gal(b1-4)GlcNAc(b1-3)Gal(b1-4)GlcNAc(b1-2)Man(a1-3)[Gal(b1-4)GlcNAc(b1-3)Gal(b1-4)GlcNAc(b1-3)Gal(b1-4)GlcNAc(b1-3)Gal(b1-4)GlcNAc(b1-3)Gal(b1-4)GlcNAc(b1-2)Man(a1-6)]Man(b1-4)GlcNAc(b1-4)GlcNAc
# Method in brief: as §1
# [4] = target: Gal6P(b1-4)GlcNAc
# Method in brief: as §1
# [5] = target: GalNAc(b1-3)Gal(a1-4)Gal(b1-4)GlcNAc(b1-3)Gal(b1-4)Glc
# Method in brief: as §1
# [6] = target: GalNAc(b1-3)Gal(a1-6)Gal(b1-4)Glc
# Method in brief: as §1
# [7] = target: GalNAc(b1-3)GalNAc
# Method in brief: as §1
# [8] = target: GalNAc3S(b1-4)[Fuc(a1-3)]GlcNAc
# Method in brief: as §1
# [9] = target: Glc(b1-6)Glc
# Method in brief: as §1
# [10] = target: GlcNAc(a1-4)Gal(b1-3)GlcNAc
# Method in brief: as §1
# [11] = target: GlcNAc(a1-4)Gal(b1-4)GlcNAc(b1-3)Gal(b1-4)[Fuc(a1-3)]GlcNAc(b1-3)Gal(b1-4)[Fuc(a1-3)]GlcNAc
# Method in brief: as §1
# [12] = target: GlcNAc(b1-3)Gal(b1-4)GlcNAc(b1-3)Gal(b1-4)GlcNAc(b1-2)Man(a1-3)[GlcNAc(b1-3)Gal(b1-4)GlcNAc(b1-3)Gal(b1-4)GlcNAc(b1-2)Man(a1-6)]Man(b1-4)GlcNAc(b1-4)GlcNAc
# Method in brief: as §1
# [13] = target: GlcNAc(b1-3)Gal(b1-4)GlcNAc(b1-3)Gal(b1-4)GlcNAc(b1-3)Gal(b1-4)GlcNAc(b1-2)[GlcNAc(b1-3)Gal(b1-4)GlcNAc(b1-3)Gal(b1-4)GlcNAc(b1-3)Gal(b1-4)GlcNAc(b1-6)]Man(a1-6)[GlcNAc(b1-3)Gal(b1-4)GlcNAc(b1-3)Gal(b1-4)GlcNAc(b1-3)Gal(b1-4)GlcNAc(b1-2)Man(a1-3)]Man(b1-4)GlcNAc(b1-4)[Fuc(a1-6)]GlcNAc
# Method in brief: as §1
# [14] = target: GlcNAc(b1-3)Gal(b1-4)GlcNAc(b1-6)[Gal(b1-3)]GalNAc
# Method in brief: as §1
# [15] = target: GlcNAc(b1-4)GlcNAc(b1-4)GlcNAc(b1-4)GlcNAc(b1-4)GlcNAc
# Method in brief: as §1
# [16] = target: Kdn(a2-3)Gal(b1-3)GlcNAc
# Method in brief: as §1
# [17] = target: Man(a1-2)Man(a1-2)Man(a1-3)Man
# Method in brief: as §1
# [18] = target: Man(a1-2)Man(a1-3)[Man(a1-6)]Man(a1-6)[Man(a1-2)Man(a1-3)]Man(b1-4)GlcNAc(b1-4)GlcNAc
# Method in brief: as §1
# [19] = target: Man(a1-2)Man(a1-6)[Man(a1-3)]Man(a1-6)[Man(a1-2)Man(a1-2)Man(a1-3)]Man(b1-4)GlcNAc(b1-4)GlcNAc
# Method in brief: as §1
# [20] = target: Neu5Ac(a2-3)Gal(b1-3)GlcNAc(b1-2)Man
# Method in brief: as §1
# [21] = target: Neu5Ac(a2-3)Gal(b1-3)GlcNAc(b1-6)GalNAc
# Method in brief: as §1
# [22] = target: Neu5Ac(a2-3)Gal(b1-4)GlcNAc(b1-3)Gal(b1-4)GlcNAc(b1-3)Gal(b1-4)GlcNAc(b1-2)Man(a1-3)[Neu5Ac(a2-3)Gal(b1-4)GlcNAc(b1-3)Gal(b1-4)GlcNAc(b1-3)Gal(b1-4)GlcNAc(b1-2)Man(a1-6)]GalNAc
# Method in brief: as §1
# [23] = target: Neu5Ac(a2-3)Gal(b1-4)GlcNAc6S
# Method in brief: as §1
# [24] = target: Neu5Ac(a2-3)Gal(b1-4)[Fuc(a1-3)]GlcNAc(b1-3)GalNAc
# Method in brief: as §1
# [25] = target: Neu5Ac(a2-8)Neu5Ac
# Method in brief: as §1
# [26] = target: Neu5Ac(a2-8)Neu5Gc(a2-3)Gal(b1-4)GlcNAc
# Method in brief: as §1
# [27] = target: Neu5Gc(a2-6)GalNAc
# Method in brief: as §1
binder,measurement,setting,value
B1,glycan array binding signal (z-score),[1],0.774
same,glycan array binding signal (z-score),[2],0.053
same,glycan array binding signal (z-score),[3],3.46
same,glycan array binding signal (z-score),[4],-0.343
same,glycan array binding signal (z-score),[5],0.244
same,glycan array binding signal (z-score),[6],-0.426
same,glycan array binding signal (z-score),[7],1.2
same,glycan array binding signal (z-score),[8],-0.31
same,glycan array binding signal (z-score),[9],-0.146
same,glycan array binding signal (z-score),[10],-0.442
same,glycan array binding signal (z-score),[11],-0.057
same,glycan array binding signal (z-score),[12],3.19
same,glycan array binding signal (z-score),[13],-0.11
same,glycan array binding signal (z-score),[14],-0.076
same,glycan array binding signal (z-score),[15],0.127
same,glycan array binding signal (z-score),[16],0.209
same,glycan array binding signal (z-score),[17],-0.321
same,glycan array binding signal (z-score),[18],-0.274
same,glycan array binding signal (z-score),[19],-0.383
same,glycan array binding signal (z-score),[20],-0.329
same,glycan array binding signal (z-score),[21],3.9
same,glycan array binding signal (z-score),[22],5.44
same,glycan array binding signal (z-score),[23],-0.321
same,glycan array binding signal (z-score),[24],-0.014
same,glycan array binding signal (z-score),[25],4.99
same,glycan array binding signal (z-score),[26],5.56
same,glycan array binding signal (z-score),[27],-0.21
